Assay results: PubChem BioAssay AID1445 (SRMLSC, 2008)
Several values for one entry are separate records, joined by “and”; a condition that tells them apart may be missing. Identical values can stand only once. About 910 (0.41%) of roughly 220,000 compounds were called active. The sample holds actives, similar compounds and a random draw of the others, so the mix is not that of the screen.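 Rule for the calls: active = primary inhibition above the hit cutoff, then over 50% inhibition at one or more dose response concentrations (cut at about 23% in these data, passing the limit was not always enough); inconclusive = conflicting primary data, or primary hits not chosen for dose response; inactive = low primary inhibition, or under 50% at every dose.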 Results with a measured potency or affinity are listed apart. More than one record can exist for a structure, and the calls need not agree.

biological target: Aminopeptidase N (Plasmodium falciparum (isolate 3D7)) (UniProt O96935); assay: malaria alanyl aminopeptidase activity blockers – biochemical, fluorogenic H-Leu-NHMec substrate, 1536-well (AID 1445); details: recombinant M1AAP, H-Leu-NHMec fluorogenic kinetic assay; at 30 µM; stronger effect = higher value;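 note: plate controls were DMSO full reaction for no effect and no enzyme background for full effect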
Sequence (O96935 whole entry, looked up): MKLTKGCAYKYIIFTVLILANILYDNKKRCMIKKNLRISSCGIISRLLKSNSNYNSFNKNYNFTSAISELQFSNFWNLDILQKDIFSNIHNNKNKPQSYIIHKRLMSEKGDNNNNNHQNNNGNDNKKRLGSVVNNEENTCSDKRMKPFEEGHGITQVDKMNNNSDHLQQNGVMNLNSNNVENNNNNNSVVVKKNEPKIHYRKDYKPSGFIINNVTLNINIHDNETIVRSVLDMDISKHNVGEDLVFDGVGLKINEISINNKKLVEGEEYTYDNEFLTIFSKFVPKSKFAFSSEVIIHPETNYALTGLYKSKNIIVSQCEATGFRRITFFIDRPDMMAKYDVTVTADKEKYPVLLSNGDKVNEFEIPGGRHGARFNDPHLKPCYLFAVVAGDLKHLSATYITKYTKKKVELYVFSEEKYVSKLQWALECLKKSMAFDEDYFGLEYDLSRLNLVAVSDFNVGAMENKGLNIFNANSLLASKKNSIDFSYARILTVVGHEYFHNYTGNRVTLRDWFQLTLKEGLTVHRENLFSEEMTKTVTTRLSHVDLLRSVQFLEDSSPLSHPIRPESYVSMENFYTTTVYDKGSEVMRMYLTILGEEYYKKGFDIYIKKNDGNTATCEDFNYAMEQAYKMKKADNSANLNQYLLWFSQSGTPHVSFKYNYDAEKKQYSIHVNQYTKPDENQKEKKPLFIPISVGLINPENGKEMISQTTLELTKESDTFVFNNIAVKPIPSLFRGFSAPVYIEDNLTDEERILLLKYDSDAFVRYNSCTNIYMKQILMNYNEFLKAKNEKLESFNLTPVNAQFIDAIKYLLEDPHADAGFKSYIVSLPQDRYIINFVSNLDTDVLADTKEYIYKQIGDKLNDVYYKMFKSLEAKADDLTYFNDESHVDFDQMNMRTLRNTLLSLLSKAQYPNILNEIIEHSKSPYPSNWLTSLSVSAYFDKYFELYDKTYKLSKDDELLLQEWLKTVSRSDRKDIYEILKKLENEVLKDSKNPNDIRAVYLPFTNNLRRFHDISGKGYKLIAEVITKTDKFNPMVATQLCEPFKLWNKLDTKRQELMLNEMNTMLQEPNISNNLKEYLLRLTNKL

| Compound | inhibition |
| --- | --- |
| Cc1ccc(-n2c(O)c(C=Nc3ccc(S(=O)(=O)N(C)C)cc3)c(=O)[nH]c2=O)cc1 | 13.7% (inactive) |
| Cc1sc2nc(COC(=O)Cc3ccccc3)[nH]c(=O)c2c1C | 13.2% (inactive) |
| CCCCn1c(O)c(C(C)=NCc2ccc3c(c2)OCO3)c(=O)[nH]c1=O | -11.8% (inactive) |
| CCCCn1c(N)c(C(=O)OCCOC)c2nc3ccccc3nc21 | 17.7% (inactive) |
| COC(=O)c1c(N)n(Cc2ccc(OC)cc2)c2nc3ccccc3nc12 | 13.7% (inactive) |
| O=C1Nc2ccccc2C1Cc1nc2ccccc2c(=O)n1-c1ccccc1 (stereo not given) | -1.31% (inactive) |
| COc1ccc2c(c1)c(C(=O)O)c(C)n2C(C)C | 1.69% (inactive) |
| C=CCNC(=O)c1c(N)n(Cc2ccco2)c2nc3ccccc3nc12 | 24.2% (active) |
| CC(=NCCN1CCCCC1)c1c(O)n(Cc2ccccc2)c(=O)[nH]c1=O | 11.5% (inactive) |
| CCOC(=O)C(O)(c1cn(C)c2ccccc12)C(F)(F)F (stereo not given) | 25.5% (active) |
| COCC(C)OC(=O)c1c(N)n(Cc2ccco2)c2nc3ccccc3nc12 (stereo not given) | 17.3% (inactive) |
| c1ccc(C2=NP(N3CCOCC3)(N3CCOCC3)=NC(N3CCOCC3)=N2)cc1 | -3.04% (inactive) |
| COc1cc2c(C(=O)N3CCN(C)CC3)c(C)n(C)c2cc1Br | 0.34% (inactive) |
| Cc1ccc(S(=O)(=O)N2CCCCC2)cc1NC(=O)CN1CC=C(c2ccccc2)CC1 | 5.04% (inactive) |
| CCOC(=O)c1c(N)n(Cc2ccc(OC)cc2)c2nc3ccccc3nc12 | 13.6% (inactive) |
| O=c1[nH]c(=O)n(Cc2ccco2)c(O)c1C=NC1CC1 | 2.96% (inactive) |
| CC1(C)CN=C(Nc2ccccc2C(F)(F)F)S1 | 2.41% (inactive) |
| c1ccc2sc(NC3=NCCN3)nc2c1 | 6.67% (inactive) |
| CCC(=NCc1ccco1)c1c(O)[nH]c(=O)[nH]c1=O | 14.4% (inactive) |
| CC1CN=C(Nc2ccc(F)c(Cl)c2)S1 (stereo not given) | -0.44% (inactive) |

| Compound | inhibition |
| --- | --- |
| CC(=NCCN1CCOCC1)c1c(O)n(C2CCCCC2)c(=O)[nH]c1=O | -4.11% (inactive) |
| COCCOC(=O)c1c(N)n(Cc2ccccc2)c2nc3ccccc3nc12 | 25% (active) |
| CCOC(=O)c1nc2ccccc2c(=O)n1-c1cccc(C)c1 | 0.05% (inactive) |
| COCCCn1c(N)c(C(=O)OCCOC)c2nc3ccccc3nc21 | 27.6% (active) |
| O=C(C1CCC(=O)N1Cc1ccccc1Cl)N1CCC2(CC1)OCCO2 (stereo not given) | 4.98% (inactive) |
| CC(C)CNC(=O)c1c(N)n(Cc2ccco2)c2nc3ccccc3nc12 | 13% (inactive) |
| CCC(=NCCc1c[nH]c2ccccc12)c1c(O)n(-c2ccc(C)cc2)c(=O)[nH]c1=O | 1.85% (inactive) |
| CC1CN=C(Nc2ccccc2)S1 (stereo not given) | 4.63% (inactive) |
| Cc1cccc(-n2c(-c3cccs3)nc3ccccc3c2=O)c1 | 4.14% (inactive) |
| COC(=O)C(O)(c1cn(C)c2ccccc12)C(F)(F)F (stereo not given) | -1.11% (inactive) |
| CCC(=O)N1N=C2C3CCN(CC3)C2C1c1ccccc1 (stereo not given) | 0.59% (inactive) |
| CCCCOCCCn1c(N)c(C(=O)OCCOC)c2nc3ccccc3nc21 | 19.1% (inactive) |
| CC(C)(C)OC(=O)c1c(N)n(Cc2ccco2)c2nc3ccccc3nc12 | 8.25% (inactive) |
| CC(C)OC(=O)c1c(N)n(Cc2ccco2)c2nc3ccccc3nc12 | 26.7% (active) |
| CCC(=NCC1CCCO1)c1c(O)n(-c2ccccc2C)c(=O)[nH]c1=O (stereo not given) | 6.89% (inactive) |
| CCOC(=O)C(O)(c1ccc(N=c2ccccn2C)cc1)C(F)(F)F (stereo not given) | 6.08% (inactive) |
| CCCNC(=O)c1c(N)n(Cc2ccco2)c2nc3ccccc3nc12 | 19.9% (inactive) |
| CC1(C)CN=C(Nc2nc3ccccc3s2)S1 | 26.9% (active) |
| Cc1cccc(N2CCc3c2nc2ccccc2c3N)c1 | 25.6% (active) and 6.14% (inactive) |
| CC(=O)c1cccc(NC2=NCC(C)S2)c1 (stereo not given) | 24.8% (active) |
